Hits are enriched below; roughly 2.1% of the tested compounds scored in any of these assays.
INS-1E GSIS act: GLuc luminescence reporter in INS-1E cells, primary screen for activators of glucose-dependent secretion of insulin; activation, % at 16.6 µM; AID 743287; 0.61% of 370,000 active; INS-1E GLuc reporter insulin secretion, 2-3 h;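 active = lowest replicate activation of at least 40%, so every replicate reaches that level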;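 also: 0% = median of neutral control wells and 100% = median of IBMX positive control wells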
PGC1a acetyl inh: PGC1a acetylation modulation, inhibitor mode. 0.17% of 350,000 active. U2OS PGC1a acetylation, AlphaScreen anti-acetyl-lysine; with virally co-expressed GCN5 acetyltransferase. inhibition, % at 15.6 µM. AID 651687;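 active = every replicate shows inhibition of at least 40%; inconclusive = mean inhibition at least 40% but some replicate below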;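 also: 0% = neutral control wells and 100% = positive control wells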
NSD2 inh: inhibitors of human histone methyltransferase NSD2; O96028; NSD2 peptide methylation, AlphaScreen, 120 min; inhibition, % at 12.5 µM; 0.54% of 310,000 active; AID 743445; in the data active = inhibition above about 50%
Target sequence (O96028 whole entry, looked up): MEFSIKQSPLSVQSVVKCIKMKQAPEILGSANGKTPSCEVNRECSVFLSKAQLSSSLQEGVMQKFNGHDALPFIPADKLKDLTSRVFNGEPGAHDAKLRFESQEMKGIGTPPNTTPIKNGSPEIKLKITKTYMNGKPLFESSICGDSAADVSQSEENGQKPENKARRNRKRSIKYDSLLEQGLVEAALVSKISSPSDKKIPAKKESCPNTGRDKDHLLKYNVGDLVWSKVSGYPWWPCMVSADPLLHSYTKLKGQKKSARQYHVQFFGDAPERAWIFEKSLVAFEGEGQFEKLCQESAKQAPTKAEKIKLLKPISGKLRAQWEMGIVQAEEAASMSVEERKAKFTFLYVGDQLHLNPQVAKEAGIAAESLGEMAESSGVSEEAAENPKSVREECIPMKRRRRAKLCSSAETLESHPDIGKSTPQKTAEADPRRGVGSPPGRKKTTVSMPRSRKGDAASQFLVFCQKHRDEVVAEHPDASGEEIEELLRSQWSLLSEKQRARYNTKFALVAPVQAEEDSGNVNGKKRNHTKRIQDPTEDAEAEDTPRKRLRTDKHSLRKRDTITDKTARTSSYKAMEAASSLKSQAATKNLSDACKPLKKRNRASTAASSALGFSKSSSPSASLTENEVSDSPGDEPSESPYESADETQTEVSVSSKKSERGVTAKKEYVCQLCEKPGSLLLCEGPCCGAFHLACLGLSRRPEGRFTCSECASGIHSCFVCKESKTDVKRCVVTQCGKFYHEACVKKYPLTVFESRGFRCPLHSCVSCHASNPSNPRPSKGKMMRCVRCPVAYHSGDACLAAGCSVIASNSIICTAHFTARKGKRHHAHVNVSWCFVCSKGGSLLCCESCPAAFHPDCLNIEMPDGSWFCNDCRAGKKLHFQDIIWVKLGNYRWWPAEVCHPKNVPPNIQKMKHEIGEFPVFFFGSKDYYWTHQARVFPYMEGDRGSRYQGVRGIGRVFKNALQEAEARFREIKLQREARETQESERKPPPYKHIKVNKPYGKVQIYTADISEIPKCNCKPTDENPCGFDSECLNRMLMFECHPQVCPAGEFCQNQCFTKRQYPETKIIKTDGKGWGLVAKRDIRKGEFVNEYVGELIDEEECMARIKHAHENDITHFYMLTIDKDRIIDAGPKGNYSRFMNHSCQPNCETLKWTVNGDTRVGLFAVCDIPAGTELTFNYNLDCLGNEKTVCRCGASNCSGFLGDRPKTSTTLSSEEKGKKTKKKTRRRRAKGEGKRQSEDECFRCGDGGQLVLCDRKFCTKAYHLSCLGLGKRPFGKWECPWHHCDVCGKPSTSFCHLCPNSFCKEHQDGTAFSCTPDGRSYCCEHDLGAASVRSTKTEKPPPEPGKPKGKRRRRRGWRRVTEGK
MLL AF4-AF9 inh: MLL-AF4/AF9 protein interaction inhibition; inhibition, % at 10 µM; AID 651704; P42568; AlphaScreen, biotin-AF4 peptide binding to FLAG-AF9; 0.47% of 350,000 active;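 active = every replicate reaching a set inhibition limit, whatever the replicate mean, cut at about 25% in these data; inconclusive = mean inhibition reaches that limit but some replicates miss it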;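 also: 0% = plate neutral control median and 100% = total signal loss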
Env fusion inh: HIV envelope-mediated fusion inhibition; 1.1% of 360,000 active; HeLa-JRFL Env/CEM21 cell fusion, luciferase; inhibition, % at 12.3 µM;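 active = mean replicate inhibition score of at least 50 and every replicate individually at or above 50; inconclusive = only one of the two criteria met; inactive = mean below 50 and not all replicates reaching 50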;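 also: 0% = plate neutral controls and 100% = maraviroc near 300 nM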
* marks the source's active call; other numbers are inactive results; u = inconclusive; x = no result given; ! = not confirmed by another sample; [ ] = remark or other dose.

SMILES	INS-1E GSIS act	PGC1a acetyl inh	NSD2 inh	MLL AF4-AF9 inh	Env fusion inh
CC(O)(c1ccc(F)c(F)c1)c1nc(-c2cccc(C(=O)O)c2)cs1 (centres undefined)	x	8	-2	0	-15
Cc1ccc2nc(N/N=C/c3ccccc3C#N)nc(-c3ccccc3)c2c1	48*	-4	-2	16	x
N#CCCn1cc(C=C(C#N)C#N)c(-c2ccc(Cl)cc2)n1	30	-6	0	0	-1
C[C@H]1CN([C@@H](C)CO)C(=O)c2cccc(NC(=O)c3ccncc3)c2O[C@@H]1CN(C)C(=O)Nc1cccc2ccccc12	24	5	x	-2	66*[16.7 µM]
Cc1ccc(CC2(OCCN(C)C)CCC(C(C)(C)C)CC2)cc1 (centres undefined)	750*	x	13	16	7
CN1CCN(C(=S)c2cn(Cc3ccc(F)cc3)c3ccccc23)CC1	-22	x	23	31*	17
O=C(c1ccc(Cl)c(Cl)c1)N1CCC(=O)N([C@H](COCc2cccc(C(F)(F)F)c2)Cc2ccccc2)CC1	10	x	x	1	92*
COc1cc(Br)cc(/C=N/NC(=O)Cc2ccccc2)c1O	5	15	-1	79*	8
C=CCNC(=S)N/N=C/c1ccc(-c2cc(Cl)ccc2Cl)o1	124*	x	0	x	x
Cc1csc(N=Nc2ccc(N(C)C)cc2)[n+]1[O-]	-27	x	44	52*	27
CC(=O)Nc1nc(-c2ccc3c(c2)CC(C)N3C(=O)C2CC2)c(C)s1 (centres undefined)	-2	12	7	7	59*
CCOC(=O)CSc1nc(N)c(C#N)c(-c2cccs2)c1C#N	x	8	3	x	x
O=C(OCC(=O)N1CCN(c2ccccc2)CC1)c1cccc([N+](=O)[O-])c1	-6	x	0	-19	71*
CN(Cc1ccc(F)cc1)C(=O)c1cccc(S(=O)(=O)N2CCN(c3ccccc3)CC2)c1	-17	8	2	-1	10
CC(=O)Nc1nnc(-c2ccco2)o1	-20	x	x	-3	-7
CN(C)CCCNC(=O)/C(=C/c1ccc(-c2ccc([N+](=O)[O-])cc2)o1)NC(=O)c1ccccc1	x	10	-3	4	-24
O=C(CSc1nnc2n1CCCCC2)NCc1ccccc1	x	8	x	-41	58*
Cc1ccc(-c2[nH]ncc2CNCCc2cnn(-c3ccccc3)c2)cc1C	1	2	x	4	66*
COc1ccc(-c2csc3ncnc(N4CCN(c5ccccc5O)CC4)c23)cc1	x	-3	-1	x	x
C#CCOCCOCCOCCNc1nc(N2CCN(C(=O)[C@H](CCCCN)n3cc(CN)nn3)CC2)nc(N2CCN(C(=O)[C@H](CCCCN)n3cc([C@@H](N)[C@H](C)CC)nn3)CC2)n1	1	6	x	64*	-47
COc1ccc(Cl)cc1Nc1nc(-c2sc(NC(=O)c3ccco3)nc2C)cs1	9	4	x	4	-8
CC1CC(CCC(=O)NC(=S)Nc2ccc(Cl)cn2)C(=O)O1 (centres undefined)	0	x	-3	-4	-176
O=C(NCC(c1ccco1)N1CCCC1)c1cc(S(=O)(=O)N2CCCCC2)ccc1Cl (centres undefined)	-4	2	2	4	x
Cn1cnc(S(=O)(=O)N2CCCCN3[C@H](C2)[C@@H](c2ccc(C#CC4CCCC4)cc2)[C@@H]3CO)c1	4	-10	x	3	x
O=C(NCc1cccnc1)Nc1ccc(Br)cc1Cl	17	x	-3	-1	56*
SMILES	INS-1E GSIS act	PGC1a acetyl inh	NSD2 inh	MLL AF4-AF9 inh	Env fusion inh
COc1ccccc1-c1cnc2c(Nc3cccc(OC(F)(F)C(F)F)c3)nccn12	79*	x	0	5	7
CCNC(=O)C[C@H]1CC[C@@H]2[C@@H](COc3ccc(NC(=O)Nc4cccc(OC)c4)cc3C(=O)N2C)O1	-3	-2	x	x	59*[16.7 µM]
COc1cccc(C(NC(C)=O)c2ccc3cccnc3c2O)c1 (centres undefined)	-10	-1	x	26*	12
N#C/C(=C/c1ccc(Sc2nc3ccccc3[nH]2)o1)c1cccc(Br)c1	x	-5	1	x	x
CCOC(=O)NC(NCc1cccc(C(F)(F)F)c1)(C(F)(F)F)C(F)(F)F	-36	x	-2	-1	16
COCCN(C(=O)COC(=O)Cc1c(C)nc2ccccc2c1C)c1c(N)n(CC(C)C)c(=O)[nH]c1=O	x	-1	1	-4	1
COc1ccc(OC)c(NC(=O)c2cc(-c3cc(Cl)ccc3O)n[nH]2)c1	x	-18	1	x	55*
O=C(C[C@H]1C[C@H]2c3cc(NC(=O)C4CCC4)ccc3O[C@H]2[C@H](CO)O1)NCC1CC1	0	-1	x	-2	10[16.7 µM]
CCCOc1ccc(C(=O)NNC(=S)NC(=O)CC)cc1	x	3	2	x	60*
CCOc1cc(C(=O)Nc2ccncc2)cc(OCC)c1OCC	36	-4	-4	-1	6
CCNc1nc(NCC)n2c(SCC(=O)N(CC)C3CCCCC3)nnc2n1	74*	x	2	x	-11
COc1ccc(C(=O)N/C(=C\c2ccc(Cl)cc2)C(=O)NCC2CCCO2)cc1 (centres undefined)	-3	1	4	-2	-2
C/C=C/c1ccc(C2[C@@H]3CN(C(=O)Nc4ccc(C(F)(F)F)cc4)C[C@H]2N3)cc1 (some centres undefined)	190*!	1	x	x	x
O=C(NC(c1ccccc1)c1ccc2ccccc2n1)C1CCN(CCOc2ccc(Cl)cc2Cl)CC1 (centres undefined)	-32	x	-2	0	50
CCC(=O)Nc1ccc(NC(=S)NC(=O)c2oc3ccccc3c2C)cc1	60*	-5	3	x	x
O=c1cc2oc3cc(O)c(O)cc3c(-c3ccccc3[N+](=O)[O-])c-2cc1O	-1	x	128*	3	54
CCNC(=O)C[C@@H]1CC[C@H]2[C@@H](COc3ccc(NC(=O)c4ccccc4)cc3C(=O)N2C)O1	0	3	x	-2	-20[16.7 µM]
CC(C)C[C@H]1CN([C@@H](Cc2ccc(O)cc2)CN2CCC[C@H]2CN2C(=O)C(=O)NC[C@@H]2Cc2ccccc2)C(=O)C(=O)N1CCc1ccccc1	x	x	x	2	5
O=C(NCC(c1ccco1)N1CCOCC1)c1ccccc1 (centres undefined)	12	-2	x	-2	3
CC1(C)Cc2c(c(-c3ccco3)nc3n[nH]c(N)c23)CO1	56*	12	8	x	x

Screening data (PubChem BioAssay)
